From PubChem BioAssay
Several values for one entry are separate records, joined by “and”; a condition that tells them apart may be missing. Equal values may be shown once. A number with no mark means an inactive call. How the calls were made is not given here.

These molecules were tested against Pantothenate synthetase (Mycobacterium tuberculosis (strain ATCC 25618 / H37Rv)) (UniProt P9WIL5) (assay: Coupled enzyme confirmation of inhibitors against recombinant Mtb PanC (AID 375;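 further: 0% = full reaction with vehicle and 100% = no enzyme background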)). Details: coupled enzyme assay; at 10 µM, stronger effect = higher value.
Chain of Pantothenate synthetase (Mycobacterium tuberculosis (strain ATCC 25618 / H37Rv)) (P9WIL5 whole entry, looked up): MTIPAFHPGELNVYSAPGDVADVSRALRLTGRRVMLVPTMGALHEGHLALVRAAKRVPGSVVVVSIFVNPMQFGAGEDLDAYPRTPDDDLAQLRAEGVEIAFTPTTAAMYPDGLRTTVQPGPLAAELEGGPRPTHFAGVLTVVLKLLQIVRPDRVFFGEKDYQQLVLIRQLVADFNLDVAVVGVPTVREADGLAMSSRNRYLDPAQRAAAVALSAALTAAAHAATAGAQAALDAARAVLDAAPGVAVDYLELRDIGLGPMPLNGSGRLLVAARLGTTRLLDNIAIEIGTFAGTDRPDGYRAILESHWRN

| SMILES | inhibition |
| --- | --- |
| O=C(NCc1ccccc1)C1CCN(S(=O)(=O)c2cccc3cccnc23)CC1 | 0% |
| CC(C)CNC(=O)c1ccccc1NC(=O)CN(c1ccc2c(c1)OCCO2)S(C)(=O)=O | 0% |
| CCN(CC)CC(=O)Nc1c(C)cccc1C | 7% and 0% |
| NC(=O)c1c(NC(=O)Cc2cccs2)sc2c1CCC2 | 0% |
| Cc1ccc(C(=O)N2CCN(C(=O)c3ccc(C)c(C)c3)C(C)C2)cc1C (stereo not given) | 7% |
| O=C(CP(=O)(c1ccccc1)c1ccccc1)N1CCCCC1 | 6% |
| CSc1nc2ccc(Nc3nc(N4CCOCC4)nc(N4CCOCC4)n3)cc2s1 | 2% |
| CCOC(=O)c1c(NC(=O)c2nn(CC)cc2Br)c(C#N)cn1-c1ccccc1 | 0% |
| O=C(Nc1cccc(C(F)(F)F)c1)c1cccnc1N1CCCC1 | 4% |
| COC(=O)c1ccc(CSc2nc3ccccc3c(=O)n2Cc2ccco2)o1 | 6% |
| Nc1nc(-c2ccc(Br)s2)c(Br)s1 | 2% |
| CCCCCCNS(=O)(=O)c1ccc(Cl)s1 | 2% |
| Cc1ccc(S(=O)(=O)CCC(=O)Nc2ccc3c(c2)OCO3)cc1 | 6% |
| Cc1cccc(COc2ccc(/C(O)=C3\C(=O)C(=O)N(CCN(C)C)C3c3ccncc3)cc2)c1 (stereo not given) | 13% |
| COc1ccccc1NC(=O)Cn1nnc(-c2ccccc2NC(=O)c2ccco2)n1 | 0% |
| Cc1ccc(-n2ncc3c(N4CCN(c5ccc(F)cc5)CC4)ncnc32)c(C)c1 | 6% |
| O=C(c1noc2c1CCc1ccccc1-2)N1CCOCC1 | 0% |
| COc1ccc(OCCOC(=O)c2cccs2)cc1 | 0% |
| CCCC(=O)Nc1nc2ccc(S(N)(=O)=O)cc2s1 | 0% |
| CCCCCn1c(CN2CCN(C)CC2)nc2c1c(=O)n(C)c(=O)n2C | 0% |

| SMILES | inhibition |
| --- | --- |
| CN1[C@@H](CC(=O)c2ccccc2)CCC[C@H]1C[C@H](O)c1ccccc1 | 8% |
| COc1ccc(-n2c(SCCC(=O)O)nnc2-c2ccncc2)cc1 | 5% |
| Cn1nnnc1SCc1cn2cccnc2n1 | 0% |
| CCC(C)Nc1nc2c(c(=O)n(C)c(=O)n2C)n1Cc1ccc(F)cc1 (stereo not given) | 3% |
| COc1cccc(NC(=O)c2nc3nc(C)cc(C(F)F)n3n2)c1 | 0% |
| CC1C(c2ccccc2)N(C)CCC12NC(=O)NC2=O (stereo not given) | 1% |
| COc1cc([C@@H]2[C@H]3CN(C)CC=C3C(C#N)=C(N)C2(C#N)C#N)cc2c1OCO2 | 0% |
| CCc1nnc(-n2nc(C)cc2-c2ccccc2)n1N | 3% |
| C=CCSc1n[nH]c(-c2ccc(OC)cc2)n1 | 0% |
| O=C(CSc1nnc(COc2ccc(Cl)cc2)o1)N1CCN(c2ccccc2)CC1 | 0% |
| CC(=O)N1CCc2cc(S(=O)(=O)CCC(=O)Nc3cccc(F)c3)ccc21 | 0% |
| Cc1ccc(-n2nnnc2SCC(=O)c2cc(C)n(-c3cc(C)on3)c2C)cc1 | 4% |
| CCOC(=O)N1CCN(C(=O)CN(Cc2ccccc2)S(=O)(=O)c2ccc(OC)c(C)c2)CC1 | 5% |
| O=C1CC(c2ccccc2)CC(O)=C1C=NCCCN1CCOCC1 (stereo not given) | 5% |
| CC(=O)NC(=O)NC1CSCC1OC(C)=O (stereo not given) | 4% |
| C=CCn1c(SCC(=O)c2cc(C)n(C(C)COC)c2C)nc2sc(C)c(C)c2c1=O (stereo not given) | 4% |
| CC(=O)Nc1ccc(OC(=O)c2cccs2)cc1 | 0% |
| Cc1ccc(-n2ncc3c(=O)n(CC(=O)N4CCCc5ccccc54)cnc32)cc1C | 4% |
| CC1CCCC(C(=O)OCc2ccccc2)N1 (stereo not given) | 0% |
| CCOC(=O)c1c(N)sn(-c2ccccc2)c1=S | 5% |
